Drawing on ChEMBL document CHEMBL4513216, “Probing the Open Global Health Chemical Diversity Library for Multistage-Active Starting Points for Next-Generation Antimalarials” (ACS Infect Dis, 2020), this text covers INHIBITION for 107 molecules.

Out of some 69,000 compounds screened, about 8,600 (12%) showed an effect of 50% or more. The list comes from a sample in which strong results are over-represented; it also holds similar structures and randomly drawn compounds.

The test system of this assay is Plasmodium berghei. Kind of assay: Screen against P. berghei liver stage (PbLuc), transformed with Luciferase, at 10uM. Conditions: tested at 10 uM. The assay is classed as functional, HepG2.
`Cc1ncc2c(n1)CCCC2NC(=O)c1ccccc1C(=O)O` (configuration not stated): the INHIBITION came to 11.6%.
As for `c1cnn(CC2CCCN2Cc2nc(C3CC3)no2)c1` (configuration not stated), the figure is 11.4%; as for `Cc1nc(CCNC(C)c2ccc3c(c2)OCCCO3)cs1` (configuration not stated), 10%.
`COCCN1CCN(C(=O)NC2CC2)Cc2ccc(C)nc21`: the INHIBITION was 60.1%.
With `COc1c(CNCC(O)COc2ccc3c(c2)OCO3)c(C)nn1C` (configuration not stated) the figure was 21.5%.
Consider `OC1(Cn2ccc3ncccc32)CCN(Cc2cc(F)cc(F)c2)CC1`, for which the INHIBITION is 54.4%.
As for `CNc1cc(-c2ccncc2)ncn1`, the figure is 24.8%; as for `Cc1cc2c(cc1Cl)C=CC1(CCN(CC(=O)N3CCCC3)CC1)O2`, 85.5%; as for `COc1cc(C)sc1C(=O)N1CCCC(n2nc(C)nc2C)C1` (configuration not stated), 48.2%.
On to `CC1(C)CC(=O)c2cnc3nc(N4CCOCC4)nc(O)c3c2C1`, for which the INHIBITION is on record as -42.5%.
For `Cc1nn(-c2ccc(C(=O)O)cc2)c2c1C(C(F)(F)F)SCC(=O)N2` (configuration not stated), the INHIBITION is -14.3%.
As for `CC(C)C(=O)N1Cc2ccccc2CC2(CCCN2C)C1` (configuration not stated), the figure is 37.5%; as for `COC(=O)c1ccc(CN2CCN(Cc3nc(C)no3)CC2)s1`, 23.2%.
With `COc1ncc(NCc2ccc(Cl)c(Cl)c2)cc1C(N)=O` the figure was 71.8%; with `COc1ccccc1OC1CCN(C(=O)c2cccc(O)c2C)CC1`, 19.3%; with `CN(C)C(=O)N1CCN(C(=O)c2ccccc2)CC2(CNC(=O)C2)C1` (configuration not stated), -0.804%.
Take `CCC(=O)N1CCC2(CC1)CN(CCO)Cc1ccccc12`: the INHIBITION is reported as -16.2%.
As for `CN(CC1Cc2ccccc2CN1C)c1nc(N)nc2c1CCNCC2` (configuration not stated), the figure is 30.8%.
Turning to `CCc1noc(CS(=O)(=O)Cc2ccccc2C)n1`, the INHIBITION turned out to be 61.3%.
For the molecule `CN(C)c1cc(CNC(=O)CC2CCCCC2)ccn1`, the INHIBITION stood at 4.34%.
With `Cn1ncc(-c2cc(-c3cccc(O)c3)nc(N)c2C#N)c1C1CC1` the figure was 80%; with `CN(C)C(=O)c1c[nH]nc1-c1ccc(CNC(=O)c2cnccn2)cc1`, 0.5%; with `Cc1ccc(-c2nc(CN3CCN(C(=O)C4CC4)CC3)cs2)o1`, -34%.
With `c1nc(COCC2CC2)c2n1CCCN(CC1CC1)C2` the figure was 11.5%.
Take `CN(C1CCCN(c2ccccn2)C1)S(C)(=O)=O` (configuration not stated): the INHIBITION is -2.25%.
As for `Cc1nc(C)c(CNCC2CCCn3ccnc32)s1` (configuration not stated), the figure is 28.7%; as for `CCc1ccc(CN2Cc3nccn3CC(Cn3cncn3)C2)o1` (configuration not stated), -14.3%.
For the molecule `CC1CCCN(Cc2ccc(CNC(=O)NCc3ccon3)cc2)C1` (configuration not stated), the INHIBITION stood at -18.6%.
Regarding `CC(C)c1nc(C2CCCN(C(=O)CCCn3ccnc3)C2)no1` (configuration not stated), the INHIBITION came out at -19.4%.
As for `COc1ccc(C)cc1NC(=O)Cn1nc(C)c(C#N)c1N`, the figure is 16.8%; as for `Cc1ccc(C2COCCN2C(=O)c2ccc(C#N)cc2)o1` (configuration not stated), 32%; as for `Cc1nc(CNC(=O)c2cc(COc3ccccc3F)[nH]n2)n[nH]1`, 17%.
Turning to `CC(C)(C)n1ncc2c1NC(=O)CC2c1ccc(C(=O)O)cc1` (configuration not stated), the INHIBITION was determined as -12.2%.
As to `c1ccc2c(c1)COC1(CCCCC1)N2`, the INHIBITION is -30%.
With `O=C(Cn1ncc2c(c1=O)CCCCC2)Nc1cccc2[nH]ccc12` the figure was 36.1%; with `CC1=CC[C@@H]2CN(C(=O)c3ccc(-c4nnn(C)n4)cc3)C[C@@H]2C1`, 35.8%; with `CC(CC#N)N(C)Cc1ccccc1Cl` (configuration not stated), 38.5%.
As for `CCC(O)CN1CCN(C(=O)c2cnn(-c3ccccc3F)c2)CC1` (configuration not stated), the figure is -1.37%; as for `Cn1nccc1CNC(=O)Nc1cc(C(F)(F)F)c[nH]c1=O`, 55.1%.
As for `c1ccc(NC[C@@H]2CCC[C@@H]3CN(Cc4cccnc4)C[C@@H]32)nc1`, the INHIBITION came out at 32.2%.
Consider `O=C(Nc1ccc(Br)cc1F)c1ccc(N2CCOCC2)nn1`, for which the INHIBITION came out at 52.3%.
With `CCc1nc(C(=O)N2CCN(CC)CC2)nn1-c1ccccc1Cl` the figure was 4.52%; with `O=C(c1cnccn1)N1CCn2cnc(COCC3CC3)c2C1`, 60.1%.
Take `COc1cccc(NC(=O)c2cc3c([nH]c2=O)CCCC3=O)c1`: the INHIBITION was determined as -37.6%.
With `Cc1cc2n(n1)CC(CNCc1ccc(Oc3ccccc3)nc1)CN2` (configuration not stated) the figure was 21.55%.
On to `Cc1ccccc1CN(CCN(C)C)Cc1ccc(C(=O)O)cc1`, for which the INHIBITION was -4.37%.
With `Cc1c(CN2CCCC2c2cncc(CN3CCCC3)n2)cnn1C` (configuration not stated), the INHIBITION was found to be 12.9%.
For `Cc1ccc(C)c(S(=O)(=O)CCNC2CCc3ncnn3C2)c1` (configuration not stated), the INHIBITION is given as -21.9%.
Regarding `c1cncc(OC[C@]23COC[C@H]2CN(C2CCC2)C3)c1`, the INHIBITION is 20.6%.
Turning to `CN(C)C(=O)N1Cc2nnn(C)c2C(COCc2cccnc2)C1` (configuration not stated), the INHIBITION came to 27.6%.
As for `NC(=O)Cn1cnc2nc3n(c2c1=O)CCC3`, the figure is -17%.
With `CCNc1cc2c(nn1)CCN(C(=O)c1ccnc(-n3ccnc3)c1)C2` the figure was 54.15%; with `CC(C)C(=O)Nc1cccc(OCC(=O)NCc2ccccc2F)c1`, 40.6%; with `OCc1csc(N2CCN(Cc3cccc(F)c3)CC2)n1`, 28.7%.
With `Cc1nn(CCC#N)c(C)c1CCC(=O)N(C)C`, the INHIBITION is 49.5%.
As for `CC1CCN(C(=O)NCC(=O)N(C)CC(F)(F)F)C1` (configuration not stated), the figure is 18.6%.
Turning to `CC(C)NC(=O)c1nc(COc2ccc3c(c2)OCO3)no1`, the INHIBITION was 32.8%.
`CCOC(=O)COc1cccc(NC(=O)C2COCCO2)c1` (configuration not stated): the INHIBITION was 8.24%.
With `CC(O)CNc1nc(-c2cccnc2)nc2c1CCC2` (configuration not stated) the figure was -43%; with `O=C(CCn1ccccc1=O)Nc1ccc(C(=O)O)cc1`, 12.7%; with `COc1ccc(CCNC(=O)c2ccc(=O)n(C)c2)c(Cl)c1`, 1.74%.
Turning to `Cn1cnnc1CNC(=O)c1ccc(Br)cc1O`, the INHIBITION amounted to -48.5%.
In the case of `COCCN1C(=O)CCC12CCCN(Cc1ccccc1F)C2` (configuration not stated), the INHIBITION turned out to be 44.5%.
On to `COc1ccccc1CN1CC[C@]2(C[C@@H](OCC(=O)N(C)C)CO2)C1`, for which the INHIBITION is listed as 24.9%.
Take `CN1CCC(CN2CCC3(CCCN(Cc4ccoc4)C3)C2=O)CC1` (configuration not stated): the INHIBITION is recorded as 1.34%.
As for `CCN1CC(C(=O)NCc2nn(CC)c3ccccc23)CCC1=O` (configuration not stated), the figure is 65%.
For `O=S1(=O)c2ccccc2OCC2(CCN(CCO)CC2)CN1CC1CC1`, the INHIBITION amounted to -8.94%.
On to `CO[C@H]1CN(C(=O)OC(C)(C)C)CC1NCc1cccn1C` (some centres not stated), for which the INHIBITION was 54.5%.
On to `COc1ccccc1OC1CN(C(=O)c2c(C)nc3ccc(C)cn23)C1`, for which the INHIBITION turned out to be 86.8%.
With `CCn1nc(C)c2c1cnn2CC(=O)NC(C)c1cccc(OC)c1` (configuration not stated) the figure was 49.9%.
On to `Cc1nc(CCC(N)=O)cc(C2CCCN2S(C)(=O)=O)n1` (configuration not stated), for which the INHIBITION was 26.1%.
Consider `CCS(=O)(=O)N1CCCC2(COCCN(c3nnc(C)o3)C2)C1` (configuration not stated), for which the INHIBITION is on record as 29.8%.
As for `c1cc(CNCC2CNc3ccnn3C2)cc(Cn2cccn2)c1` (configuration not stated), the figure is 50.5%.
As for `Cc1[nH]n(C)c2nc(=O)cc(C(F)(F)C(F)(F)F)c1-2`, the figure is 76.3%; as for `Cc1ccccc1C1CCN(CCn2cc(-c3nccn3C)nn2)C1` (configuration not stated), 28%; as for `CC(=O)N1CCOC(c2nc(N(C)C)ncc2-c2cccc(F)c2)C1` (configuration not stated), 9.93%.
As for `N#Cc1ccc(Nc2nc3c(s2)C(=O)CN(CC2CC2)C3)cc1`, the figure is -15.2%; as for `COc1ccc(CN2C[C@@H]3COC[C@]3(CN(C)C)C2)cc1`, 20.5%; as for `O=C(C1CCS(=O)(=O)C1)N1CCN(c2cnccn2)CC1` (configuration not stated), 16.7%.
`CCc1nnc(CN(C)c2nc(C3CCCC3)nc3c2cnn3C)o1`: the INHIBITION is 1.81%.
As for `O=S(=O)(NCc1ccccc1)N1CCCN(c2ccncc2)CC1`, the figure is 71.3%; as for `COc1cccc(C(=O)NS(=O)(=O)c2cc(Cl)sc2Cl)c1OC(F)F`, 45.7%.
In the case of `Cc1ccoc1C(=O)NC1CCN(C(=O)Nc2ccccn2)CC1`, the INHIBITION is -31.8%.
Turning to `COc1cc(N2CCCn3cnc(COC(C)C)c3C2)ncn1`, the INHIBITION worked out at 48.2%.
For the molecule `CC(=O)NCC(=O)N1CCc2nc(-c3ccccc3)nc(C)c2CC1`, the INHIBITION was determined as 37.9%.
As for `O=C(c1ccco1)N1CCCC(c2cc(C(F)(F)F)[nH]n2)C1` (configuration not stated), the figure is 36.1%; as for `O=C(c1ccc[nH]1)N1CCc2onc(COc3cccnc3)c2C1`, 21.8%; as for `COc1cc(Cl)cc(C(=O)N2CCC3(CC2)CNC(=O)C3)c1`, 13.7%.
Take `Cc1nc(O)cc(CN2C[C@H](NC(=O)C3CCCC3)[C@@H](C3CC3)C2)n1`: the INHIBITION is reported as -69.6%.
As to `CN(C)[C@H]1CN(C(=O)CCc2cccc(F)c2)C[C@@H]1C1CC1`, the INHIBITION was 30.9%.
`COc1cc(N2CC[C@@H](OC)[C@@H]2Cc2cnn(C)c2)ncn1`: the INHIBITION worked out at 23.5%.
In the case of `Cc1cc(O)ncc1NS(=O)(=O)c1cccc(F)c1F`, the INHIBITION is on record as 69.9%.
As for `CNC(=O)Cc1ccc(-n2ccnc2-c2cccc(C(=O)O)c2)cc1`, the figure is 15.6%; as for `CN(CCc1nc(-c2cccc(Cl)c2)no1)CCn1cccn1`, 12.6%; as for `CN1CCCC(c2cccc(-c3cccc(F)c3)n2)C1` (configuration not stated), 36%.
With `CCc1ccc(CN2CCOC(Cc3cccc(F)c3)C2)nc1` (configuration not stated) the figure was 22%; with `CC(NC(=O)c1cc(-c2cccc(Cl)c2)no1)C(=O)N(C)C` (configuration not stated), -21.6%; with `C/C=C(\C)CN1C[C@H](NC(=O)c2cnc(O)cn2)C[C@H]1C(=O)NCC`, -7.17%.
As for `Cn1cccc(NC(=O)NCCOCc2ccccc2)c1=O`, the figure is 28.5%; as for `COCCO[C@H]1CCN(c2cc(OC)ncn2)[C@H]1Cc1ccncc1`, -39.2%; as for `CCSc1ccc(C(=O)N2CCCCC2C(=O)N2CCCC2)cn1` (configuration not stated), 20.4%.
For the molecule `Cn1ccnc1C(NCc1csc(Br)c1)c1ccccc1` (configuration not stated), the INHIBITION came out at 51.6%.
With `CC(C)CCCNC(=O)Nc1ccc(Cl)c(C(N)=O)c1` the figure was -57.4%; with `Cc1ccc(C(=O)N2CCN(Cc3cccs3)CC2)c(=O)[nH]1`, 3.865%.
As for `COCCC(=O)N1CCC2(COCc3cnc(N4CCOCC4)nc32)C1` (configuration not stated), the figure is 34.7%; as for `O=C(Cn1c(C(F)F)cc2cccnc21)NC1CCCC1`, 22%.
With `Cc1nc(CC(=O)N2CCCC2Cn2cccn2)cs1` (configuration not stated), the INHIBITION is listed as 19.4%.
